# SMN2 splice enh – enhancers of SMN2 splice variant expression; HEK293 SMN2-luciferase splicing reporter, luminescence, 30-36 h; 210,000 tested, 2.8% active; AID 1458; Potency, µM (highest dose often 46.1 µM), for the others: top-dose activity change, positive = activation, most hits filed as activators; note: % of control where 0% means no effect; nearly all actives have a fitted effect of over 55% in size
#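 HEK293 cells carry an SMN2 minigene-luciferase reporter in which exon 7 inclusion puts luciferase in frame. Cells were seeded at 2000 cells/well, attached for 10-12 hours, then exposed to compounds for 30-36 hours at 37C before ONE-Glo luminescence.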
# NPC1 promoter act – activates the NPC1 promoter | Huh7 NPC1 promoter luciferase reporter, 24 h | Potency, µM (titrated, usually from 9.22 µM), inactives show at the highest dose activation, usual class: activators | 320,000 tested, 2.4% active | AID 485313; note: % of control where 0% means no effect; nearly all actives have a fitted effect of over 60% in size
#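 Quantitative HTS used a cell-based reporter: Huh7 cells stably bearing the NPC1 promoter upstream of luciferase were treated with compounds for 24 h, and promoter activation was read as luminescence.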
# ELG1 genotox – genotoxicity induction in ELG1-luciferase HEK293T cells; Potency, µM (highest dose often 46 µM), for inactives: at the highest dose activity change, positive = activation, usual class: activators; 330,000 tested, 1.3% active; HEK293T ELG1-luciferase reporter, luminescence, 16 h; AID 504466; note: % of control where 0% means no effect; nearly all actives have a fitted effect of over 60% in size
#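 Reporter readout depends on ELG1 protein level, which increases with genetic stress. After 16 hr compound exposure at 37 °C, luciferase activity was quantified using ONE-Glo.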
# FLuc modulator – firefly luciferase modulation, counter-screen for miR-21 project | purified FLuc, Km substrates, luminescence inhibition | P08659 | Potency, µM (top dose mostly 57.5 µM), for inactives: top-dose activity change, negative = inhibition, actives largely listed as inhibitors | 360,000 tested, 6.9% active;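 note: plate controls were vehicle for no effect and reference inhibitor for full effect; nearly all actives have a fitted effect of over 55% in size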
# Target sequence (P08659 whole entry, looked up): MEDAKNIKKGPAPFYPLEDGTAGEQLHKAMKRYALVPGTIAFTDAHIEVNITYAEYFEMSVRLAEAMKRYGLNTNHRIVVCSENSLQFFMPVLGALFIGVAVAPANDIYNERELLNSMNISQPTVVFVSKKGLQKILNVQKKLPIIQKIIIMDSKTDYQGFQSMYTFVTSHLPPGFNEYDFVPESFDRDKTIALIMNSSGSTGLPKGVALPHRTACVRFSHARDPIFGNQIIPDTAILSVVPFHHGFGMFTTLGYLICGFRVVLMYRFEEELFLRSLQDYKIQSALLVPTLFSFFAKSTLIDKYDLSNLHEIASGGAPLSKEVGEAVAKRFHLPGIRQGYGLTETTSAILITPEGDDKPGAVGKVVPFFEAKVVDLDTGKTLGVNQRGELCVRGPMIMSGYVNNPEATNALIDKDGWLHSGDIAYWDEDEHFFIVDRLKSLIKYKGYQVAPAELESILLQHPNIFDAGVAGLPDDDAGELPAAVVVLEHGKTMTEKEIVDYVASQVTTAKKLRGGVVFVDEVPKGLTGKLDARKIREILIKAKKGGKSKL
#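 Purified P. pyralis luciferase, 10 nM final, with Km-level 10 uM D-luciferin and 10 uM ATP in 50 mM Tris acetate pH 7.5, 10 mM Mg acetate, 0.01% Tween-20, 0.05% BSA; 6-point qHTS titration about 60 µM downward; luminescence read.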
# Rab9 promoter act – activators of Rab9 promoter; Huh7 Rab9 promoter-luciferase reporter, luminescence, 24 h; Potency, µM (top dose mostly 9.22 µM), without a hit: top-dose activation, negative = inhibition, hits mostly activators; 320,000 tested, 2.8% active; AID 485297; note: % of control where 0% means no effect; nearly all actives have a fitted effect of over 60% in size
#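 Huh7 cells stably carrying a Rab9 promoter-luciferase reporter, 1500 cells per well in OP-MEM I with 10% FBS, treated with compound 24 hours at 37C. Luciferase activity read by luminescence after 10 minutes with Amplite reagent.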
# * = called active by the depositor; ? = inconclusive; / = no result given; [ ] = remark or other dose. The list is not random: actives were taken first. Their share in the collection is about 7.4%. Calls come from the whole dose curve; as a rule, active = well fitted curve in the direction sought with a large enough effect; inconclusive = small, poorly fitted or top-dose-only effect, or another doubt; inactive = no such curve, though single readings can be large; an effect the other way counts as inactive or inconclusive. Potency is the fitted concentration of half-maximal effect.
SMILES,SMN2 splice enh,NPC1 promoter act,ELG1 genotox,FLuc modulator,Rab9 promoter act
Cc1ccc(Nc2nc(C(=O)N3CCC(C(=O)NC(C)C)CC3)cs2)cc1,/,-4%,0%,-5%,2%
Cc1[nH]n(-c2ccccc2)c(=O)c1C=NCc1ccco1,11µM*,3.5µM*,16µM*,9.5µM*,1.8µM*
O=C1/C(=C/Nc2ccc3c(c2)OCO3)CCc2ccccc21,-76%,0.89µM*,?,0.12µM*,0.28µM*
O=c1oc(Nc2ccccc2Cl)nc2ccccc12,?,3.5µM*,21µM*,15µM*,?
CC1CCCC(C)N1CCCNC(=O)c1ccc2nc(N3CCCCC3)sc2c1 (stereo unspecified),/,3.2µM*,11%,-11%,?
O=C(O)CCC(=O)c1ccc2c(c1)OCCO2,12%,1%,0%,-14%,6%
O=C(NCc1ccco1)c1cc(-c2ccc(Cl)cc2)on1,-11%,3.2µM*,16%,-11%,?
COC(=O)c1cc(S(=O)(=O)Nc2ccc(C)cn2)c[nH]1,/,2%,0%,0%,0%
CCN(CCO)c1ccc(N=Nc2cc(C)[nH]n2)cc1,/,?,?,0.27µM*,?
Cc1cccc(NC(=O)CSc2nc(N)c(NC(=O)c3cccs3)c(=O)[nH]2)c1C,1%,-2%,0%,?,-8%
CCC(=O)N(Cc1c(C)nn(-c2ccccc2)c1Cl)c1ccc(Cl)cc1,-20%,0%,-6%,-1%,2%
Cc1c(O)ccc(-c2[nH]ncc2-c2nc3ccccc3s2)c1O,4%,-2%,-8%,3%,2%
N#Cc1ccc(C(=O)Nc2ccc3ccccc3c2)cc1,/,0.35µM*,?,1.3µM*,0.45µM*
COc1ccc(/C=N/NC(=O)c2ccc(-n3cnnn3)cc2)cc1,/,0%,-1%,11µM*,-4%
Cn1c(-c2ccccc2)cnc1SCC(=O)N1CCCCC1,1.4µM*,0.4µM*,?,1.2µM*,0.32µM*
O=C(Nc1ccccc1O)/C(=C\c1ccccc1)NC(=O)c1ccccc1,-3%,-5%,-8%,3%,-5%
COc1cccc(OCCSc2nc(N)cc(N)n2)c1,-63%,?,?,24µM*,?
Cc1ccc(/C=N/NC(=O)c2nnn(-c3nonc3N)c2-c2cccs2)cc1,/,-2%,0%,9.5µM*,1%
COc1ccc(-c2cc(C(=O)Nc3cc(C)on3)no2)cc1,23%,19%,17%,0%,?
Cc1ccccc1NC(=O)CSc1nc(=O)n(CCN2CCOCC2)c2c1CCC2,/,/,/,5%,/
N=C1/C(=C\c2ccc(SCc3ccccc3)o2)C(=O)N=C2SC=NN12,8%,-6%,3%,13µM*,-4%
COc1ccc(C(=O)COC(=O)CCN2C(=O)C3CC=CCC3C2=O)c(OC)c1 (stereo unspecified),/,-6%,5%,7%,-7%
Cc1cc(Nc2ccccc2)n(-c2nc3ccccc3[nH]2)n1,6%,-1%,-2%,?,-12%
OCCNc1ncnc2nc[nH]c12,-8%[9.22 µM],/,/,/,/
CN1CCN(C(=O)c2ccc(COc3cc(Cl)ccc3Cl)o2)CC1,/,-1%,6%,-3%,-4%
SMILES,SMN2 splice enh,NPC1 promoter act,ELG1 genotox,FLuc modulator,Rab9 promoter act
Cc1c(C(=O)N(CCO)Cc2ccccc2)oc2c(F)cccc12,/,?,?,17µM*,?
Cc1ccc(-c2cc(C(=O)N3CCOCC3)c3cc(C)ccc3n2)cc1,/,15%,1%,6.7µM*,5%
CCCSc1nnc(NC(=O)Nc2ccc(C)cc2)s1,/,2%,-3%,0%,-2%
Brc1ccc2nc(-c3cccs3)c(NCC3CCCO3)n2c1 (stereo unspecified),/,?,-8%,12µM*,27%
CCOC(=O)c1ccc(NC(=O)C2CCN(C(=O)N3CC(C)Oc4ccc(C)cc43)CC2)cc1 (stereo unspecified),/,/,/,-8%,/
CCc1ccc(-c2cn3nc(C)c(C)nc3n2)cc1,-18%,0.089µM*,0%,0.38µM*,?
COc1ccccc1-c1noc(-c2cccnc2)n1,1%,22%,21µM*,?,14%
O=C(O)CN1C(=O)/C(=C/c2cccc(Cl)c2)Oc2ccccc21,/,-5%,-1%,13µM*,3%
CC(C)c1ccc(Nc2nnc(SC3CCOC3=O)s2)cc1 (stereo unspecified),5%,0%,-1%,7.6µM*,0%
CC(=O)Oc1ccc(/C=N/NC(=O)c2ccc(N(C)S(=O)(=O)c3ccccc3)cc2)cc1,/,-3%,-5%,15µM*,-2%
C/C(=N\NC(=O)c1ccccc1OCc1ccc(F)cc1)c1ccccn1,/,-4%,5%,21µM*,-19%
COc1ccc(Cl)cc1C(=O)O/N=C(\N)c1ccccn1,/,4µM*,?,?,13%
CC1Cc2ccccc2N1c1ncnc2nc[nH]c12 (stereo unspecified),29%,22%,2%,21µM*,13%
CC1=NOC(=O)/C1=C\c1ccc(-c2cccc(Cl)c2)o1,-50%,-13%,-13%,11µM*,-10%
CC1CC1C(=O)OCC(=O)Nc1ccc(N=Nc2ccccc2)cc1 (stereo unspecified),13µM*,3.2µM*,16µM*,?,1.8µM*
CC(=O)c1cn(CCOc2ccc(F)cc2)c2ccccc12,/,-10%,-1%,-4%,-13%
Cc1ccc(/C=N/NC(=O)Nc2ccccc2)o1,11µM*,2.5µM*,?,11µM*,3.2µM*
COc1ccc(-c2nc(Cc3ccc(Cl)cc3)no2)cc1OC,-14%,9%,7%,-2%,1%
CS(=O)(=O)N1CCC(C(=O)N2CCN(C(c3ccccc3)c3ccccc3)CC2)CC1,6%,-5%,0%,3%,-9%
NC(=O)c1ccsc1NC(=O)c1cc(=O)c2ccccc2o1,10µM*,?,?,2.7µM*,1.8µM*
CCc1ccc(-c2cc(C(=O)N/N=C/c3c[nH]c4ccccc34)[nH]n2)cc1,27%,-10%,-7%,4.3µM*,-1%
Cc1ccc(C(=O)Cn2c3c(sc2=N)CCCC3)cc1,0.5µM*,/,/,/,/
Cc1nnc(NC(=O)CSCc2cc(=O)c3ccccc3[nH]2)s1,/,-5%,/,-2%,-2%
Cc1ccc(-n2cc(C(=O)c3ccc(F)cc3)nn2)cc1Cl,7.1µM*,0.5µM*,?,0.24µM*,0.5µM*
O=C(/C=C/c1ccco1)c1ccc(O)cc1,6%,13%,?,13µM*,?
c1ccc(Nc2nnc(-c3cccnc3)s2)cc1,/,1µM*,?,1.7µM*,0.4µM*
O=C(O)c1ccccc1C(=O)Nc1ccc(Oc2cccc3ccccc23)cc1,-8%,-3%,-10%,24µM*,-2%
C=CCc1ccccc1OCCn1nnc2ccccc21,/,0%,0%,-8%,6%

# Bioassay records from PubChem BioAssay.
